For 40 sequences, sensor-assay potency score (higher = more potent) results are on record in the OligoGym collection.
Also: reference of the scale not given here.

In the first assay the target is TP53I13. Nature of the assay: pooled miR-30 sensor sort-seq; sequence = guide strand. The settings on record: shRNA.
TAGCCATACAAGCATAGGCCAG yielded a sensor-assay potency score (higher = more potent) of -1.71.

TTGAACAGACACAGCCCCCTGG displayed a sensor-assay potency score (higher = more potent) of 0.146.

For TTTCACAGTAGATCCATGCCTT, the sensor-assay potency score (higher = more potent) was 0.393.

Sequence TCGGAAGTTTCTGTGCAGCCGT yielded a sensor-assay potency score (higher = more potent) of -0.684.

As for TGAGCCTCTGTCCTGGAGCTGG, the sensor-assay potency score (higher = more potent) was -1.27.

Regarding TCACTCTTGGTGACACCTGCGG, the sensor-assay potency score (higher = more potent) was -0.664.

For TCGTGTGTAGGTCACTCTTGGT, the sensor-assay potency score (higher = more potent) is -1.06.

Another assay deals with TP73. The assay is described as above. The settings on record: shRNA.
TTGGGAGGTGAAATACTCGATG yielded a sensor-assay potency score (higher = more potent) of -0.725.

Take TTACACATGAAGTTGTACAGGA: the sensor-assay potency score (higher = more potent) turned out to be 1.03.

For the sequence TCTGGTTCCAGAGAGCTCCAGA, the sensor-assay potency score (higher = more potent) came to 0.275.

TGGAGCAGACTGTCCTTCGTTG had a sensor-assay potency score (higher = more potent) of -1.24.

In turn, TGTAGCTGCCGAACTGTGCGGG showed a sensor-assay potency score (higher = more potent) of -0.215.

Turning to TTGTAAACAGGCATGGCCCGGA, the sensor-assay potency score (higher = more potent) is 0.143.

Regarding TAGAGTTTCTTCAAGAGCGGGG, the sensor-assay potency score (higher = more potent) was determined as 0.308.

With TTGGGTGTAGCTGCCGAACTGT, the sensor-assay potency score (higher = more potent) was -0.212.

TCGAAGTAGGTGCTGTCTGGTT gave a sensor-assay potency score (higher = more potent) of -0.818.

For TACACAGCTGCTGTTACACATG, the sensor-assay potency score (higher = more potent) is -0.991.

Regarding TAGTACGTGTCCTCGTCTCCAT, the sensor-assay potency score (higher = more potent) was -0.503.

In turn, TTTCACGACGTCGGTCACGTGC yielded a sensor-assay potency score (higher = more potent) of -1.03.

In another assay the target is TPPP2. Described as above. The settings on record: shRNA.
Sequence TCTTTGAACTGTTGAAACGTGA registered a sensor-assay potency score (higher = more potent) of -0.298.

Turning to TTGTTGTTCATTTCAGTGCCAC, the sensor-assay potency score (higher = more potent) was 0.0122.

As to TTGCTGGTGTCTGTCAAACGGT, the sensor-assay potency score (higher = more potent) was -1.11.

On to TTGAACTGTTGAAACGTGATGG, for which the sensor-assay potency score (higher = more potent) was found to be 0.216.

TTGTCAGTCATCTCTTCCCGTC displayed a sensor-assay potency score (higher = more potent) of -0.714.

TTGTTGCTTTAGTAGCGCCAGT gave a sensor-assay potency score (higher = more potent) of -1.46.

The sequence TTGTAACCACTCACATAGCCTG registered a sensor-assay potency score (higher = more potent) of -0.748.

TTTGCTGAACACGATGTCCACG came in with a sensor-assay potency score (higher = more potent) of -0.579.

Turning to TTGATGATTCTCCAAACGCAGC, the sensor-assay potency score (higher = more potent) is -1.67.

In turn, TGTAACCACTCACATAGCCTGT had a sensor-assay potency score (higher = more potent) of -0.785.

TTCTTGGCCTTGACTTTGCTGA came in with a sensor-assay potency score (higher = more potent) of -0.996.

Take TTATTGTTTTCCAAGCTCCCTG: the sensor-assay potency score (higher = more potent) is -0.417.

The target in a further assay is TPPP3. The assay is described as above. The settings on record: shRNA.
TTTCCGTCAGCCACCTTGCAGT: the sensor-assay potency score (higher = more potent) was -0.592.

Take TTGGTCGCCAGCTCTTCCAGGG: the sensor-assay potency score (higher = more potent) was -0.176.

In turn, TTTTGCTTTAGTGACGCCCACA showed a sensor-assay potency score (higher = more potent) of -1.34.

Sequence ACTGTCGTCCAGGATGTCCTGC returned a sensor-assay potency score (higher = more potent) of -0.739.

Sequence TTGACTTTGGAGAAGACGATGT returned a sensor-assay potency score (higher = more potent) of -0.378.

Sequence TTGAACTCCTCATAGTTGATGA yielded a sensor-assay potency score (higher = more potent) of -0.547.

TTGTAGGCGCTCACGTAGCCAC registered a sensor-assay potency score (higher = more potent) of -1.01.

Regarding TTGTGGGAGCCCGTGTATCTGC, the sensor-assay potency score (higher = more potent) is -1.44.

With TCGTCCAGGATGTCCTGCCGTC, the sensor-assay potency score (higher = more potent) is -0.707.
